Shown are actives, neighbours in structure and some others; about 32% of the full set was active somewhere.
CYP2C19 activ: increases human CYP2C19 enzyme activity | P33261 | recombinant CYP2C19, luciferin-H EGE luminescence; active compounds read high; 0 = fully inhibited enzyme, 1 = untreated enzyme | activation factor at 5 µM | 96,000 tested, under 10 active | AID 1025;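 active means activation factor of at least 2 at 5 µM in the primary screen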;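 further: 0 = wells with 2.5 mM tranylcypromine and 1 = vehicle-only wells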
Target sequence (P33261 whole entry, looked up): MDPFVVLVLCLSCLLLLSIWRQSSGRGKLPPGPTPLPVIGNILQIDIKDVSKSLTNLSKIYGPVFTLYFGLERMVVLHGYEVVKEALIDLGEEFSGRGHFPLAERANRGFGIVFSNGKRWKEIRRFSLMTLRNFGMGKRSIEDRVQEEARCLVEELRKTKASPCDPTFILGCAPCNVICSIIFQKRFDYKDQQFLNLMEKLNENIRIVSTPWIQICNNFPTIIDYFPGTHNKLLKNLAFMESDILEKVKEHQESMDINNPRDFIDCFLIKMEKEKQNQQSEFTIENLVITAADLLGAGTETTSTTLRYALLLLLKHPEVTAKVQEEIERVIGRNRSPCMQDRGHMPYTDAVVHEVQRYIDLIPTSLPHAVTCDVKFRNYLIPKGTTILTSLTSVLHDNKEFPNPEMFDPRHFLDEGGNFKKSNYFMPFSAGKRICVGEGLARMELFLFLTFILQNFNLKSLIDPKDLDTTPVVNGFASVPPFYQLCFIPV
PostGolgi yeast: growth inhibition of a yeast mutant, post-Golgi transport screen; AID 739; inhibition, % at 10 µM; post-Golgi transport phenotypic cell assay; 0.9% of 98,000 active;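 further: yeast cells grown in 1536-well plates; yeast grown about 18 h at 30C before absorbance read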
PostGolgi ctrl: inhibits growth of the yeast control strain. efflux-deficient yeast background strain, growth absorbance A615, 16 h. inhibition, % at 10 µM. 5% of 98,000 active. AID 738
CYP2C19 inhib: inhibitors of human CYP2C19. P33261. 21% of 96,000 active. AID 778. CYP2C19 Supersomes, luciferin-H EGE luminescence, 30 min. inhibition, % at 5 µM;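 active means CYP2C19 inhibition above a set limit at 5 µM in the primary screen, cut at about 50% in these data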;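 further: plate controls were negative control wells for no effect and 2.5 mM tranylcypromine positive control for full effect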
CYP2C9 inh: inhibitors of human CYP2C9. 20% of 96,000 active. P11712. inhibition, % at 5 µM. CYP2C9 Supersomes, luciferin-H conversion, luminescence;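 active means blocking of liver enzyme CYP2C9 beyond about 50% at 5 µM, limit read from the data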
CYP2C9 activ: increases human cytochrome P450 2C9 activity; recombinant CYP2C9, luciferin-H conversion, luminescence; active compounds read high; factor 1 = untreated enzyme, 0 = blocked; activation factor at 5 µM; 1.4% of 96,000 active; AID 1024;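 active means activation factor of 2 or more for CYP2C9 at a 5 µM dose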;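 further: 0 = sulfaphenazole-blocked wells and 1 = vehicle-only wells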
An asterisk follows results filed as active. Unless noted, no stated cut-off is given here; in the data, active means inhibition above about 30%; inactive means the rest.

CCOc1ccc(S(=O)(=O)Nc2cccc(C(=O)N3CCN(c4ccc(OC)cc4)CC3)c2)cc1 was read as CYP2C19 activ 0.4, PostGolgi yeast -5, PostGolgi ctrl 4, CYP2C19 inhib 62*, CYP2C9 inh 60* and CYP2C9 activ 0.4.
Screening CC/C(C)=C1\SC(N2CCN(c3cccc(C(F)(F)F)c3)CC2)=NC1=O returned CYP2C19 activ 0.8, PostGolgi yeast 16, PostGolgi ctrl 32*, CYP2C19 inhib 16, CYP2C9 inh -86 and CYP2C9 activ 1.9.
Cc1sc2nc(CN3CCOCC3)nc(NS(=O)(=O)c3ccccc3)c2c1C was read as CYP2C19 activ 1.2, PostGolgi yeast 3, PostGolgi ctrl 5, CYP2C19 inhib -24, CYP2C9 inh 46 and CYP2C9 activ 0.5.
Cc1ccccc1COc1ccc(/C(O)=C2/C(=O)C(=O)N(CCCn3ccnc3)C2c2ccco2)cc1 (stereo unspecified) was read as CYP2C19 activ 0.2, CYP2C19 inhib 75*, CYP2C9 inh 95* and CYP2C9 activ 0.
`O=C1c2oc3ccccc3c(=O)c2C(c2ccccn2)N1Cc1ccccc1` (stereo unspecified) gave CYP2C19 activ 1.1, PostGolgi yeast -2, PostGolgi ctrl 6, CYP2C19 inhib -6, CYP2C9 inh 9 and CYP2C9 activ 0.9.
COC(=O)c1cnc(SC)nc1C was read as CYP2C19 activ 0.8, PostGolgi yeast -8, PostGolgi ctrl 0, CYP2C19 inhib 24, CYP2C9 inh 5 and CYP2C9 activ 0.9.
Screening CCN(CC(=O)Nc1ccc2c(c1)CCC2)Cc1nc2ccccc2c(=O)[nH]1 returned CYP2C19 activ 0.1, PostGolgi yeast -1, PostGolgi ctrl 22, CYP2C19 inhib 92*, CYP2C9 inh 89* and CYP2C9 activ 0.1.
For CC(C)NC(=O)CN(C(=O)CCC(=O)Nc1ccccn1)c1ccc(F)c(Cl)c1 the results were CYP2C19 activ 0.3, PostGolgi yeast 2, PostGolgi ctrl 3, CYP2C19 inhib 66*, CYP2C9 inh 31 and CYP2C9 activ 0.7.
Screening Cc1nc(CSc2nnc3scc(-c4ccc(Cl)cc4)n23)cs1 returned CYP2C19 activ 0.4, PostGolgi yeast 5, PostGolgi ctrl 12, CYP2C19 inhib 60*, CYP2C9 inh 31 and CYP2C9 activ 0.7.
CCN(CC(=O)Nc1cccc(Br)c1)Cc1nc2ccccc2c(=O)[nH]1 was read as CYP2C19 activ 0.3, PostGolgi yeast 3, PostGolgi ctrl 1, CYP2C19 inhib 72*, CYP2C9 inh 65* and CYP2C9 activ 0.3.
`Cc1csc(SCCn2c(N3CCCC3)nc3c2c(=O)[nH]c(=O)n3C)n1` gave CYP2C19 activ 0.7, PostGolgi yeast 1, PostGolgi ctrl -4, CYP2C19 inhib 27, CYP2C9 inh 42 and CYP2C9 activ 0.6.
Cc1ccc(OC(=O)CCC(=O)OCCCC(F)(F)C(F)(F)F)cc1 was read as CYP2C19 activ 1.1, PostGolgi yeast -2, PostGolgi ctrl -7, CYP2C19 inhib -14, CYP2C9 inh -7 and CYP2C9 activ 1.1.
COc1ccc(CSCCN)cc1Cl was read as CYP2C19 activ 0.4, PostGolgi yeast 2, PostGolgi ctrl 0, CYP2C19 inhib 64*, CYP2C9 inh 47 and CYP2C9 activ 0.5.
`O=c1c2ccccc2c(C=NCCCN2CCOCC2)c(O)n1Cc1ccccc1` gave CYP2C19 activ 0.4, PostGolgi yeast -9, PostGolgi ctrl 22, CYP2C19 inhib 65*, CYP2C9 inh 71* and CYP2C9 activ 0.3.
Screening COc1ccc(Cn2nnnc2CN2CCOCC2)cc1 returned PostGolgi yeast 3 and PostGolgi ctrl -3.
For Cc1[nH]c2ccccc2c1/C=N/n1cnnc1 the results were CYP2C19 activ 0.5, PostGolgi yeast -18, PostGolgi ctrl 9, CYP2C19 inhib 46, CYP2C9 inh 20 and CYP2C9 activ 0.8.
For CC(=O)C1C(c2ccco2)c2c(noc2C)CC1(C)O (stereo unspecified) the results were CYP2C19 activ 1.1, PostGolgi yeast 9, PostGolgi ctrl 8, CYP2C19 inhib -5, CYP2C9 inh 4 and CYP2C9 activ 1.
Cc1nc(NC(=O)c2ccc(Br)s2)sc1C(=O)N(C)C was read as CYP2C19 activ 0.9, PostGolgi yeast 1, PostGolgi ctrl 20, CYP2C19 inhib 12, CYP2C9 inh 1 and CYP2C9 activ 1.
